The sample as a whole holds a higher share of hits than the screen did.
DUX4 inh – blocks DUX4-driven transcriptional activation. 293T-iDUX4 ZSCAN4-Gaussia luciferase reporter, 24 h; active compounds read low. activity change, negative = inhibition, % (test concentration not listed). hit rate 0.8% among 37,000;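 active = mean inhibition of at least 10% in the main channel, exceeding the control channel by a set limit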
Each line names hits and unclear results; the compound was inactive in the other large screens; ! = not confirmed by another sample.

COc1ccc(C[C@@H]2CCn3nncc3COC[C@@H](CC(C)C)NC2=O)cc1	none
COc1ccccc1C#Cc1ccc2c(c1)[C@H]1[C@H](CCN1C(=O)CN1CCOCC1)[C@@H](CO)N2	none
O=C(C[C@H]1CC[C@H]2[C@@H](COC[C@H](O)CN2CC2CCOCC2)O1)NCc1ccc(Cl)cc1	DUX4 inh -28.8
CC(=O)N1[C@@H](CO)[C@@H](c2ccccc2)C12CN(C(=O)c1ccc3c(c1)OCO3)C2	none
N#Cc1cccc(-c2ccc(C3[C@@H]4CN(Cc5ccccc5)C[C@H]3N4)cc2)c1 (some centres not stated)	DUX4 inh -27
COc1ccccc1C#Cc1ccc2c(c1)[C@@H]1[C@@H](CCN1C(=O)c1cccc(F)c1)[C@H](CO)N2	none
COc1ccc2c3c(n(C)c2c1)[C@@H](CO)N(C(=O)c1ccccc1)CC31CN(C(C)=O)C1	none
C/C=C/c1ccc(C2[C@@H]3CN(S(=O)(=O)c4ccc(F)cc4)C[C@H]2N3)cc1 (some centres not stated)	none
COc1ccc2c3c(n(C)c2c1)[C@@H](CO)N(S(C)(=O)=O)CC31CCN(C(=O)CN(C)C)CC1	none
C[C@@H]1CN([C@@H](C)CO)C(=O)c2cc(C#CC3(O)CCCC3)cnc2O[C@H]1CN(C)Cc1ccccc1	none
COCC#Cc1ccc([C@@H]2[C@H]3CN(Cc4cccnc4)CCCCN3[C@H]2CO)cc1	none
COc1ccc(CN2CC3(CCN(C(=O)Nc4cccc(F)c4)CC3)c3c([nH]c4cc(OC)ccc34)[C@@H]2CO)cc1	none
C[C@@H]1CN([C@@H](C)CO)C(=O)c2c(c3ccccc3n2C)-c2ccccc2CO[C@H]1CN(C)Cc1ccc(-c2ccccc2)cc1	none
O=C(O)C[C@@H]1C[C@H]2c3cc(NC(=O)c4ccc5c(c4)OCO5)ccc3O[C@H]2[C@@H](CO)O1	none
O=C(C[C@H]1C[C@H]2c3cc(NC(=O)Nc4ccccc4F)ccc3O[C@H]2[C@H](CO)O1)NCc1ccncc1	none
C[C@@H]1CN([C@H](C)CO)C(=O)c2ccccc2-c2ccccc2CO[C@@H]1CN(C)Cc1ccc(C(=O)O)cc1	none
COC(=O)[C@H]1[C@H](CO)[C@H]2Cn3c(ccc(-c4ccccc4F)c3=O)[C@H]2N1C(=O)c1cnccn1	none
COc1ccc2c3c(n(C)c2c1)[C@@H](CO)N(C(=O)c1ccc(F)cc1)CC31CCN(CC2CC2)CC1	none
O=C(c1ccccc1)N1CC[C@@H]2[C@H](CO)Nc3ccc(C#Cc4cccc(F)c4)cc3[C@@H]21	DUX4 inh -39.6
COc1ccc(C#Cc2ccc([C@H]3[C@H](CO)N4CCCCN(Cc5ccccc5F)C[C@@H]34)cc2)cc1	DUX4 inh -21.2
CO[C@H]1CN(C)C(=O)c2cc(NS(=O)(=O)c3cccc(F)c3)ccc2OC[C@@H](C)N(Cc2cc(F)ccc2F)C[C@@H]1C	none
C[C@@H]1CN([C@H](C)CO)C(=O)c2c(c3ccccc3n2C)-c2ccccc2CO[C@H]1CN(C)Cc1cccnc1	none
C[C@@H]1CN([C@H](C)CO)C(=O)c2c(c3ccccc3n2C)-c2ccccc2CO[C@H]1CN(C)C(=O)c1cc(Cl)cc(Cl)c1	DUX4 inh -41
CC=Cc1ccc2n(c1=O)C[C@H]1[C@H](CO)[C@@H](C(=O)Nc3ccccc3)[C@@H]2N1C(=O)CC1CC1 (mixture of isomers)	none
Cc1noc(C)c1NC(=O)N(C)C[C@@H]1Oc2c(NC(=O)c3cnccn3)cccc2C(=O)N([C@H](C)CO)C[C@@H]1C	none
O=C(c1cnccn1)N1C[C@@H]2N[C@H](C1)C2c1ccc(/C=C/c2ccccc2)cc1 (some centres not stated)	none
CCCNC(=O)N1CC2(CN(Cc3ccc(F)cc3)C2)c2c([nH]c3cc(OC)ccc23)[C@@H]1CO	DUX4 inh -37
COc1ccc(C#Cc2ccc3c(c2)[C@@H]2[C@@H](CCN2C(C)=O)[C@@H](CO)N3)cc1	none
COc1ccc(NC(=O)N2C[C@@H]3N[C@H](C2)C3c2ccc(-c3ccncc3)cc2)cc1 (some centres not stated)	none
O=C(c1ccccc1F)N1CC[C@@H]2[C@H](CO)Nc3ccc(C#Cc4ccc(F)cc4)cc3[C@@H]21	DUX4 inh -33.2
Cc1noc(C)c1NC(=O)N[C@@H]1CC[C@H](CC(=O)NCc2ccc(Cl)c(Cl)c2)O[C@H]1CO	none
CC(C)[C@@H]1COCc2cnnn2CCC[C@@H](C)C(=O)N1	none
C[C@H](O)C#Cc1cnc2c(c1)C(=O)N([C@@H](C)CO)C[C@H](C)[C@H](CN(C)C(=O)c1ccccc1F)O2	none
Fc1ccccc1-c1ccc(C2[C@@H]3CN(Cc4ccccn4)C[C@H]2N3)cc1 (some centres not stated)	DUX4 inh -22.2!
OC[C@H]1[C@@H](c2ccc(C#Cc3ccccc3F)cc2)[C@@H]2CN(Cc3cncnc3)CCCCN12	none
COc1ccc(-c2ccc(C3[C@@H]4CN(C(=O)c5cnccn5)C[C@H]3N4)cc2)cc1 (some centres not stated)	DUX4 inh -32
CCC(=O)N1CC2(C1)[C@H](c1ccccc1)[C@@H](CO)N2C(=O)c1ccncc1	none
CCS(=O)(=O)N1CC2(CN(Cc3cccnc3)[C@H](CO)c3c2c2ccc(OC)cc2n3C)C1	none
COc1ccc2c3c(n(C)c2c1)[C@H](CO)N(C(=O)NC(C)C)CC31CCN(CC2CCCCC2)CC1	none
COc1ccc2c3c([nH]c2c1)[C@H](CO)N(Cc1ccccc1Cl)CC31CCN(C(C)=O)CC1	DUX4 inh -28

Compound activity as filed in PubChem.
